From PubChem BioAssay
The source made the active and inactive calls. No rule for the calls is given here.

Assay: P. aeruginosa biofilm formation inhibitors, primary screen, PAO1 strain, BacTiter-Glo luminescence, LB-PBS (AID 1144)
Conditions: 12 h, higher = more signal

z-score, inactive:
CCOC(=O)C[C@H]1[C@H](OC(=O)Cc2ccc3c(c2)OCO3)[C@@H](NC(=O)Cc2ccc(OC)cc2)c2cc(OCCCO)ccc2N1C(=O)Cc1ccc(OC)cc1 -0.805
COC(=O)[C@@]1(Cc2ccccc2)[C@H]2c3cc(C(=O)N4CCCC4)n(Cc4ccc(OC)c(OC)c4)c3C[C@H]2CN1C(=O)c1ccccc1 0.388
[N-]=[N+]=Nc1ccccc1C[C@]1(C(=O)N2CCOCC2)N=C(c2ccc(OCCCO)cc2)O[C@H]1c1ccccc1N=[N+]=[N-] -0.781
CC(C)(C)N1CC=CC23O[C@@H]4/C=C\CCCOC(=O)C4[C@H]2C(=O)N(CCCO)[C@@H]3C1=O (stereo partly specified) 1.68
COc1ccc(CCNC(=O)[C@@H]2c3ccccc3C(=O)N(Cc3ccccc3OC)[C@H]2c2ccc(CO)cc2)cc1 -0.0742
NC(=O)NCC#Cc1ccc2c(c1)[C@]1(C(=O)N2)[C@H](c2ccc(OCCO)cc2)N2[C@H](c3ccccc3)[C@H](c3ccccc3)OC(=O)[C@H]2[C@@H]1C(=O)O -0.626
COc1ccc(C(=O)Nc2ccc3c(c2)[C@@]2(O[C@H](CCO)[C@@H]([Si](C)(C)c4ccc(OC)cc4)[C@@H]2C)C(=O)N3Cc2ccccc2)cc1 -0.0986
COC(=O)C1=CC(CCCO)=CC(c2cccs2)N(Cc2cc3c(cc2Br)OCO3)C=C1C(=O)OC (stereo unspecified) 0.587
O=C1O[C@H](c2ccccc2)[C@H](c2ccccc2)N2[C@H]1[C@@H](C(=O)O)[C@]1(C(=O)Nc3ccc(C#CCCO)cc31)[C@H]2c1ccc(OCCO)cc1 0.982
CCOC(=O)C[C@H]1[C@H](OC(=O)Cc2ccc3c(c2)OCO3)[C@@H](NC(=O)c2ccc3ccccc3n2)c2cc(OCCCO)ccc2N1C(=O)Cc1ccc(OC)cc1 -0.885
O=C(NC1CC1)[C@@H]1c2ccccc2C(=O)N(Cc2cc(C(F)(F)F)cc(C(F)(F)F)c2)[C@H]1c1ccc(CO)cc1 0.0176
C=C(/C(=C/C[C@@H](OC(C)=O)c1cccc(OCCO)c1)c1cnc2ccccc2c1)C(C)C -1.04
O=C1C2C=CC(C(O)c3cccs3)N(Nc3ccc([N+](=O)[O-])cc3)C2C(=O)N1c1ccccc1 (stereo unspecified) 0.461
C[N+](C)(C)CCCC[C@@H]1NC(=O)[C@H]2C[C@@H](C(=O)NCCCCCNC(=O)CS)[C@@H](c3cccc(OCCO)c3)N2C1=O 0.236
COCCOC(=O)N1C(=O)[C@@]2(c3cc(C#CCC(C(=O)OC)C(=O)OC)ccc31)[C@H](c1ccc(O)cc1)N1[C@H](c3ccccc3)[C@H](c3ccccc3)OC(=O)[C@H]1[C@@H]2C(=O)Nc1nc2ccccc2s1 0.164
COC(=O)[C@@]1(Cc2ccc(OC)cc2)[C@H]2c3cc(C(=O)N4CCCC4)n(Cc4c(CO)[nH]cc(C)c4=O)c3C[C@H]2CN1C(=O)c1ccccc1 -0.101
O=C1C[C@]2(c3ccc([N+](=O)[O-])cc3)C(=O)N(C3CC3)c3cc(CO)ccc3[C@H]2N1C1CCCCC1 -0.21
C=C(COC)/C(=C/C[C@@H](OC(C)=O)c1ccccc1OCCO)c1cnc2ccccc2c1 0.514
COCCOC(=O)N1C(=O)[C@@]2(c3cc(C#CC4(O)CCCCCC4)ccc31)[C@H](c1ccc(O)cc1)N1[C@H](c3ccccc3)[C@H](c3ccccc3)OC(=O)[C@H]1[C@@H]2C(=O)N1CCCCCCC1 0.887
C=CCOC(=O)[C@@H]1[C@H]2C(=O)O[C@H](c3ccccc3)[C@H](c3ccccc3)N2[C@H](c2ccc(OCCOC(=O)[C@H]3C[C@H]4C(=O)N[C@@H](CCCCN(C)C)C(=O)N4[C@H]3c3ccc(O)cc3)cc2)[C@@]12C(=O)Nc1ccc(I)cc12 -0.852
COC(=O)C[C@H]1O[C@@]2(C[C@@H]1[Si](C)(C)C)C(=O)N(C)c1ccccc12 -0.355
C=CCC(OC(C)=O)[C@@H]1[C@@H](N(Cc2cc3ccccc3o2)C(=O)c2cccc3ccccc23)c2cc(OCCCO)ccc2N1C(=O)c1ccc2ccccc2n1 (stereo partly specified) -0.399
COC(=O)[C@@]1(Cc2ccc(OC)cc2)[C@H]2c3cc(C(=O)N4CCCC4)n(CCn4cc([N+](=O)[O-])nc4C)c3C[C@H]2CN1C(=O)c1ccccc1 -0.245
CCCCCC1=C2CNC(CC(C)C)(C(=O)OC)C=C2C(C)C1=O (stereo unspecified) 0.661
O=C1C=C(c2ccccc2)C(=O)C2=C1CC([C@H]1Oc3ccccc3S(=O)(=O)N3CCC[C@@H]13)=CC2 0.497
COCCOC(=O)N1C(=O)[C@@]2(c3cc(C#CCC(C(=O)OC)C(=O)OC)ccc31)[C@H](C(=O)Nc1nc3ccccc3s1)[C@H]1C(=O)O[C@H](c3ccccc3)[C@H](c3ccccc3)N1[C@@H]2c1ccc(O)cc1 0.446
C=CCC(OC(C)=O)[C@@H]1[C@@H](N(Cc2ccc(-c3cccc(C(F)(F)F)c3)o2)C(=O)c2ccc(-c3ccccc3)cc2)c2cc(OCCCO)ccc2N1C(=O)c1ccc2ccccc2c1 (stereo partly specified) -0.491
Cc1ccc(S[C@]2(C(=O)NCCCN(C)C)CC(=O)N(Cc3ccccc3C(F)(F)F)[C@@H]2c2ccc(CO)cc2I)cc1 0.323
CN(C)CCCC[C@@H]1NC(=O)[C@H]2C[C@@H](C(=O)O)[C@@H](c3ccc(O)cc3)N2C1=O 0.294
COCCOC(=O)N1C(=O)[C@@]2(c3cc(C#CCCO)ccc31)[C@H](c1ccc(OCCO)cc1)N1[C@H](c3ccccc3)[C@H](c3ccccc3)OC(=O)[C@H]1[C@@H]2C(=O)N1CCCCCCC1 0.542
CCN(CC)c1ccc(N2CC=CC34O[C@@H]5C=CCCOC(=O)C5[C@H]3C(=O)N(C(C)CO)[C@@H]4C2=O)cc1 (stereo partly specified) 1.25
CC(C)=CCCC(C)=CC(O)C1C=CC2C(=O)NC(=O)C2N1Nc1ccc(Cl)cc1Cl (stereo unspecified) -0.815
COC(=O)[C@@]1(Cc2ccc(F)cc2)[C@H]2c3cc(C(=O)N(C)C)n(CCc4ccc(O)c(O)c4)c3C[C@H]2CN1C(=O)c1ccccc1 -0.0598
N#Cc1ccc(-c2cccc(=O)o2)cc1 -0.131
COC(=O)[C@@]1(Cc2ccccc2)[C@H]2c3cc(C(=O)N(C)C)n(CCO)c3C[C@H]2CN1C(=O)c1ccccc1 0.409
C=CCOC(=O)[C@H]1[C@@H]2C(=O)O[C@@H](c3ccccc3)[C@@H](c3ccccc3)N2[C@@H](c2ccc(OCCOC(=O)[C@@H]3C[C@@H]4C(=O)N[C@@H](CCCC[N+](C)(C)C)C(=O)N4[C@@H]3c3ccc(O)cc3)cc2)[C@]12C(=O)Nc1ccc(I)cc12 0.201
